According to PubChem BioAssay (NCATS):
Inconclusive results are not listed. Calls of active or inactive are those of the source. Unless noted, the call rests on the fitted dose curve.

Tests used:
[1] = qHTS for Inhibitors of the Functional Ribonucleoprotein Complex (vRNP) of Lassa (LASV) Arenavirus: LASV Primary Screen - GLuc reporter signal (AID 1347082; calls by dose curve; tested in HEK293 reporter line; further: nearly all actives have a fitted effect of over 60% in size)
[2] = qHTS for Inhibitors of the Functional Ribonucleoprotein Complex (vRNP) of Lassa (LASV) Arenavirus: Viability assay - alamar blue signal for LASV Primary Screen (AID 1347083; calls by dose curve; tested in HEK293 reporter line; further: nearly all actives have a fitted effect of over 80% in size)
[3] = qHTS for Inhibitors of the Functional Ribonucleoprotein Complex (vRNP) of Lymphocytic Choriomeningitis Arenaviruses (LCMV): Viability assay - alamar blue signal for LCMV Primary Screen (AID 1347085; calls by dose curve; tested in HEK293 reporter line; further: nearly all actives have a fitted effect of over 80% in size)
[4] = biological target: Nucleoprotein (Lymphocytic choriomeningitis virus (strain Armstrong)) (UniProt P09992); test: qHTS for Inhibitors of the Functional Ribonucleoprotein Complex (vRNP) of Lymphocytic Choriomeningitis Arenaviruses (LCMV): LCMV Primary Screen - GLuc reporter signal (AID 1347086); further: nearly all actives have a fitted effect of over 70% in size
Chain of Nucleoprotein (Lymphocytic choriomeningitis virus (strain Armstrong)) (P09992 whole entry, looked up): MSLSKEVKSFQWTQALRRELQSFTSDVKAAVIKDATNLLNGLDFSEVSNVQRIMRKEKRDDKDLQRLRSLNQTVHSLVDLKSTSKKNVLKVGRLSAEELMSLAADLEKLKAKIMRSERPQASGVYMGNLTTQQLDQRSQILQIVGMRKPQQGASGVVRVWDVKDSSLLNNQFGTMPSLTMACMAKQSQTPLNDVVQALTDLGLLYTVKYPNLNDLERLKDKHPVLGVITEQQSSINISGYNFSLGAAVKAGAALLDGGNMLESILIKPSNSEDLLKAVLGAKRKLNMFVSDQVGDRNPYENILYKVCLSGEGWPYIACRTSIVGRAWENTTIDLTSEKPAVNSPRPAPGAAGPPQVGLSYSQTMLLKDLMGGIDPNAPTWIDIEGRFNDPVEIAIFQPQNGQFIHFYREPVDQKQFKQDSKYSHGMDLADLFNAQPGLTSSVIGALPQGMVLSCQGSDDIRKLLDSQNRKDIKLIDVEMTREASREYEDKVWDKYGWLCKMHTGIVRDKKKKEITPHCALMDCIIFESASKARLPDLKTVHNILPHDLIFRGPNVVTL

Measured: Potency
Further: series mostly up to about 57 µM.

CCCc1nn(C)c2c(=O)[nH]c(-c3cc(S(=O)(=O)N4CCN(C)CC4)ccc3OCC)nc12
inactive: all assays above

CCCCCCCCCCCCCCCCO
inactive: all assays above

CCOCCn1c(C2CCN(CCc3ccc(C(C)(C)C(=O)O)cc3)CC2)nc2ccccc21
inactive: all assays above

O=C(O)CCCCC(=O)O
inactive: all assays above

COC(=O)c1ccccc1C(=O)c1ccc(OCCN2CCCCC2)cc1
inactive: all assays above

CC(=O)Nc1ccc(C(=O)O)cc1
inactive: all assays above

COC(=O)c1cc(Cl)ccc1OC
inactive: all assays above

CCN(CC)CCNC(=O)c1cc(S(C)(=O)=O)ccc1OC
inactive: all assays above

Cc1ccccc1C(=O)N1CC/C(=N\OS(=O)(=O)O)c2ccc(Cl)cc21
inactive: all assays above

CCCCCCCCCCCC(=O)[O][Sn]([CH2]CCC)([CH2]CCC)[O]C(=O)CCCCCCCCCCC
inactive: all assays above

COc1cc(C(=O)OC(COCCC(C)C)CN2CCOCC2)cc(OC)c1OC (stereo unspecified)
inactive: all assays above

Cc1c(C)c2c(c(C)c1O)CCC(C)(COc1ccc(CC3SC(=O)NC3=O)cc1)O2 (stereo unspecified)
inactive: all assays above

CC(=O)O[C@@H]1C(=O)O[C@@H]2[C@H]1OC(=O)[C@@H]2OC(C)=O
inactive: all assays above

Cc1ccc(S(=O)(=O)NC(=O)NC2CCCCCCC2)cc1
inactive: all assays above

O=S(=O)(O)c1cc(I)c(O)c2ncccc12
inactive: all assays above

C[C@H]1C[C@@H]2[C@H]([C@@H](O)C[C@@]3(C)[C@H]2CC[C@]3(O)C(=O)CO)[C@@]2(C)C=CC(=O)C=C12
inactive: all assays above

O=C(c1ccccc1)c1ccccc1
inactive: all assays above

CCN(CC)CCOC(=O)c1ccc(N)cc1
inactive: all assays above

CCc1cccc(CC)c1NC(=O)CN(CC(=O)O)CC(=O)O
inactive: all assays above

Cc1cc(CC(=O)O)c(C)n1-c1ccc(Cl)cc1
inactive: all assays above

Nc1ncnc2c1ncn2[C@@H]1O[C@H](CO)[C@@H](O)[C@H]1O
inactive: all assays above

CN1[C@@H]2CC(OC(=O)[C@H](CO)c3ccccc3)C[C@H]1[C@@H]1O[C@@H]12 (stereo partly specified)
inactive: all assays above

N[C@@H](CCC(=O)N[C@@H](CS)C(=O)NCC(=O)O)C(=O)O
inactive: all assays above

CC(C)CCOC(=O)c1ccc(N(C)C)cc1
inactive: all assays above

C#C[C@]1(O)CC[C@H]2[C@@H]3CCC4=CC(=O)CC[C@@H]4[C@H]3CC[C@@]21CC
inactive: all assays above

O=c1[nH]cnc2nc[nH]c12
inactive: all assays above

C[C@@H]1CN(c2c(F)c(F)c3c(=O)c(C(=O)O)cn(C4CC4)c3c2F)C[C@H](C)N1
inactive: all assays above

Clc1cccc(C(c2ccc3nc[nH]c3c2)n2ccnc2)c1 (stereo unspecified)
inactive: all assays above

CC(C)(C)NC[C@H](O)COc1nsnc1N1CCOCC1
inactive: all assays above

Nc1ccn([C@@H]2CS[C@H](CO)O2)c(=O)n1
inactive: all assays above

Cc1cc(-n2nc3ccc(Cl)cc3n2)c(O)c(C(C)(C)C)c1
inactive: all assays above

COc1ccccc1OCC(O)CO (stereo unspecified)
inactive: all assays above

CC(C)CN(C[C@@H](O)[C@H](Cc1ccccc1)NC(=O)O[C@H]1CO[C@H]2OCC[C@H]21)S(=O)(=O)c1ccc(N)cc1
inactive: all assays above

CCC[C@@H]1C[C@@H](C(=O)N[C@@H]([C@H]2O[C@H](SC)[C@H](O)[C@@H](O)[C@H]2O)[C@@H](C)O)N(C)C1
inactive: all assays above
